The source of these data is PMC5540273 (PLoS ONE, 2017).

Conditions in all cases: concentration: 1 μM, replicates: in singlicate; n = 1
In assay [1] the test system is EIF2AK1.
For assay [2], the system named is EPHA1.
Assay [3] concerns EPHA2.
In assay [4] the test system is EPHA3.
In assay [5] the test system is EPHA4.
For assay [6], the system named is EPHA5.
Assay [7] concerns EPHA6.
Assay [8] concerns EPHA7.
For assay [9], the system named is EPHA8.
In assay [10] the test system is EPHB1.
The test system of assay [11] is EPHB2.
Assay [12] concerns EPHB3.
In assay [13] the test system is EPHB4.
The test system of assay [14] is EPHB6.
The test system of assay [15] is ERBB2.
The test system of assay [16] is ERBB3.
Assay [17] concerns ERBB4.
In assay [18] the test system is T1, ERK1.
T1 construct: gene MAPK3

Assay [19] concerns T2, ERK2.
T2 construct: gene MAPK1

The subject of assay [20] is T3, ERK3.
T3 construct: gene MAPK6

Structures are written as SMILES.
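Further: KINOMEscan kinase panel screen.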

Turning to `Nc1nc(-c2ccccn2)c(-c2ccnc3ccccc23)s1` [GW548057], the “%Inh” value in [1] came to 0%; in assay [2], 6%; in assay [3] it was 0%; in [4], 15%; in [5], 0%; in [6], 0%. Further, the “%Inh” value is recorded as 6% in assay [7]; 13% in assay [8]; 20% in assay [9]; 5% in assay [10]; 14% in [11]; 14% in [12]. Also, the “%Inh” value was determined as 0% in assay [13]; 27% in assay [14]; 53% in assay [15]; 31% in assay [16]; 11% in assay [17]; 0% in assay [18]. The figures for the “%Inh” value in assay [19] and in assay [20] were 0% and 10%, respectively.
With `Cc1cc(N2CCC(NS(=O)(=O)c3ccc(F)cc3)CC2)nc(Nc2cccc(C#N)c2)n1.O=C(O)C(F)(F)F` [GSK1653537], the “%Inh” value amounted to 0% in assay [1]; 1% in assay [2]; 0% in assay [3]; 0% in assay [4]; 7% in [5]; 0% in [6]. The “%Inh” value is on record as 5% in assay [7]; 6% in assay [8]; 19% in [9]; 15% in [10]; 0% in assay [11]; 1% in [12]. Further, the “%Inh” value turned out to be 13% in assay [13]; 8% in assay [14]; 13% in assay [15]; 0% in assay [16]; 0% in assay [17]; 0% in [18]. Moreover, the “%Inh” value is on record as 0% in [19] and 7% in [20].
For the compound `Cl.c1ccc(Cn2ncc3cc(Nc4ncnc5ccccc45)ccc32)cc1` [GW273749], the “%Inh” value in assay [1] amounted to 0%; in [2], 28%; in [3], 0%; in assay [4], 0%; in [5], 4%; in [6], 0%. Moreover, the “%Inh” value in assay [7] is 0%; in assay [8], 7%; in [9], 17%; in assay [10], 0%; in assay [11], 0%; in assay [12], 0%. Further, the “%Inh” value in assay [13] is on record as 10%; in assay [14] it was 31%; in assay [15], 100%; in assay [16], 68%; in assay [17], 96.2%; in assay [18], 0%. Besides, the “%Inh” value in [19] worked out at 0%; in assay [20] it was 57%.
Turning to `c1ccc(-c2ccc3c(-c4ccnc(Nc5ccc6c(c5)OCCO6)n4)cnn3n2)cc1` [GW818941], the “%Inh” value was found to be 0% in assay [1]; 7% in assay [2]; 18% in [3]; 0% in assay [4]; 21% in assay [5]; 0% in assay [6]. Moreover, the “%Inh” value in [7] is 12%; in [8], 14%; in assay [9] it was 17%; in assay [10], 18%; in assay [11], 3%; in assay [12], 13%. The “%Inh” value in assay [13] was 10%; in assay [14], 0%; in assay [15], 21%; in [16], 15%; in assay [17] it was 0%; in assay [18], 11%. For the same compound, the “%Inh” value in [19] was 6%; in assay [20] it was 0%.
As to `O=C(Nc1ccccc1F)NC1CCN(c2ccnc(Nc3ccc(F)cc3)n2)C1` (centres unmarked) [GSK1379722], the “%Inh” value in assay [1] came out at 0%; in assay [2], 0%; in [3], 8%; in [4], 0%; in [5], 0%; in assay [6], 0%. For the same compound, the “%Inh” value in [7] is on record as 4%; in assay [8] it was 5%; in assay [9], 14%; in assay [10] it was 11%; in assay [11], 0%; in assay [12], 17%. The “%Inh” value came to 0% in [13]; 17% in assay [14]; 30% in assay [15]; 3% in assay [16]; 0% in assay [17]; 100% in [18]. The “%Inh” value in [19] is reported as 0%; in assay [20], 13%.
Regarding `COc1ccc(-c2oc3ncnc(N)c3c2-c2ccc(OC)cc2)cc1` [SB-589132], the “%Inh” value in assay [1] was found to be 3%; in [2], 70%; in [3], 19%; in assay [4] it was 0%; in assay [5], 32%; in assay [6] it was 0%. The “%Inh” value in assay [7] came to 50%; in assay [8] it was 0%; in [9] it was 9%; in assay [10], 0%; in assay [11], 0%; in assay [12], 24%. Also, the “%Inh” value in assay [13] came to 5%; in [14] it was 36%; in [15] it was 41%; in assay [16], 46%; in assay [17], 33%; in [18], 0%. For the same compound, the “%Inh” value in [19] worked out at 0%; in [20] it was 6%.
Consider `CCC(CC)(CC)n1cnc2c(N)ncnc21` [SKF-97620], for which the “%Inh” value came to 30% in assay [1]; 0% in assay [2]; 100% in assay [3]; 11% in [4]; 15% in [5]; 0% in [6]. Also, the “%Inh” value in assay [7] is listed as 16%; in assay [8], 22%; in assay [9] it was 23%; in [10] it was 9%; in [11] it was 0%; in assay [12], 18%. In addition, the “%Inh” value is 0% in [13]; 9% in [14]; 20% in assay [15]; 46% in [16]; 32% in [17]; 0% in assay [18]. The “%Inh” value in assay [19] and in assay [20] was 0% each time.
In the case of `Cc1ccc(NC(=O)c2cccc(C#N)c2)cc1-c1ccc(C(=O)Nc2ccncc2)cc1` [GSK1398463], the “%Inh” value came out at 7% in [1]; 12% in assay [2]; 30% in assay [3]; 13% in assay [4]; 43% in assay [5]; 0% in assay [6]. Besides, the “%Inh” value in [7] was determined as 34%; in [8] it was 12%; in assay [9], 46%; in [10], 22%; in [11], 13%; in [12] it was 26%. The “%Inh” value in [13] stood at 25%; in assay [14] it was 2%; in [15] it was 0%; in assay [16], 0%; in assay [17] it was 32%; in assay [18], 0%. Moreover, the “%Inh” value in [19] turned out to be 0%; in assay [20], 5%.
On to `COc1ccc(Nc2nccc(N3CCC(NC(=O)c4cccc(NC(C)=O)c4)C3)n2)cc1` (centres unmarked) [GSK1379732], for which the “%Inh” value worked out at 0% in assay [1]; 0% in assay [2]; 20% in assay [3]; 1% in [4]; 0% in assay [5]; 0% in assay [6]. Moreover, the “%Inh” value in assay [7] was 0%; in assay [8] it was 0%; in assay [9], 0%; in assay [10], 1%; in [11], 8%; in assay [12] it was 1%. Moreover, the “%Inh” value in assay [13] was determined as 11%; in [14], 16%; in assay [15], 52%; in [16] it was 30%; in [17] it was 0%; in [18] it was 0%. Further, the “%Inh” value in assay [19] is recorded as 0%; in assay [20], 5%.
Turning to `COc1ccc(NC(=O)Nc2ccc(C)c(-c3ccc(C(=O)Nc4ccncc4)cc3)c2)cc1` [GSK1398475], the “%Inh” value is listed as 0% in assay [1]; 6% in assay [2]; 8% in [3]; 13% in assay [4]; 1% in [5]; 0% in assay [6]. Moreover, the “%Inh” value in [7] turned out to be 11%; in [8] it was 4%; in [9], 14%; in [10] it was 13%; in assay [11], 12%; in [12] it was 13%. Further, the “%Inh” value in [13] is recorded as 13%; in [14], 20%; in [15], 0%; in assay [16], 0%; in [17], 19%; in assay [18], 2%. Moreover, the “%Inh” value in assay [19] came out at 0%; in [20], 9%.
